Results on 24 compounds are retold here after PubChem BioAssay (Tox21).

Results filed as inconclusive are left out. Unmarked numbers belong to inactive results. Activity calls are given as the source filed them. Calls follow the shape of the dose curve; as a rule, active = well fitted cell-killing curve with a large enough effect in the repeat runs; inconclusive = weak or mixed curves, or effect the other way; inactive = flat fitted curve, though single readings scatter.
% is scaled to controls: 0 for no effect and ±100 for the full control effect.

This test is described as follows: qHTS assay to identify small molecule that activate the aryl hydrocarbon receptor (AhR) signaling pathway - cell viability counter screen (AID 743086).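 Also: HepG2 liver cells carrying the AhR DRE luciferase reporter; nearly all actives have a fitted effect of over 45% in size.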 The note with it: HepG2-AhR-luc viability, CellTiter-Fluor, 24 h; series mostly up to 70.3 µM; viability change, negative = cytotoxic: at the top concentration. The procedure, abridged: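 HepG2-AhR-luc (HG2L7.5c1) cells, 4000/well, were preincubated 5 h at 37C, exposed to compound in qHTS format for 24 hr at 37C, then given CellTiter-Fluor for 30 min; viability was read as fluorescence in the reporter wells.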
A general note: Quantitative high-throughput screening tests each substance at several concentrations.
For the compound `c1ccc2c(c1)[nH]c1cnccc12`, the “viability change, negative = cytotoxic” value was 10.2%.

Turning to `CC(C)(C)c1cc([N+](=O)[O-])cc(C(C)(C)C)c1O`, the “viability change, negative = cytotoxic” value is -26.9%.

With `O=c1[nH]c2ccccc2n1C1CCN(CCCC(c2ccc(F)cc2)c2ccc(F)cc2)CC1`, the “viability change, negative = cytotoxic” value is 4.98%.

For `CC(C)(C)OO`, the “viability change, negative = cytotoxic” value is -0.522%.

Consider `BrCBr`, for which the “viability change, negative = cytotoxic” value was 0.377% [at 95 µM].

With `COc1ccc(/C(=C/C(=O)N2CCOCC2)c2ccc(Cl)cc2)cc1OC`, the “viability change, negative = cytotoxic” value was 2.95%.

As for `BrC(Br)Br`, the “viability change, negative = cytotoxic” value was -2.37%.

Take `N#CNC#N`: the “viability change, negative = cytotoxic” value was -1.15% [at 95 µM].

Take `COc1cc(N)c(Cl)cc1C(=O)NC1CN2CCC1CC2` (centres undefined): the “viability change, negative = cytotoxic” value was 5.4%.

Turning to `ClC(Cl)=C(c1ccc(Cl)cc1)c1ccc(Cl)cc1`, the Potency entry was “inactive”.

Turning to `CC(C)OC(=S)S`, the “viability change, negative = cytotoxic” value was 6.88%.

Consider `CCN`, for which the “viability change, negative = cytotoxic” value is 9.18% [at 95 µM].

Take `Fc1cccc(Cl)c1CCl`: the “viability change, negative = cytotoxic” value is 6.72%.

For `CCCCCCCCCCCCCN1CC(C)OC(C)C1` (centres undefined), the “viability change, negative = cytotoxic” value was -0.486%.

On to `CC(C)CCCCCOC(=O)c1ccccc1C(=O)OCCCCCC(C)C`, for which the “viability change, negative = cytotoxic” value is 9.92%.

On to `O=[N+]([O-])c1ccc(Oc2ccc(C(F)(F)F)cc2[N+](=O)[O-])cc1`, for which the “viability change, negative = cytotoxic” value is -17.1%.

`CC(=O)Nc1ccc2c(c1)Cc1ccccc1-2`: the “viability change, negative = cytotoxic” value is 22.8% [at 95 µM].

As to `CC(C)OS(C)(=O)=O`, the “viability change, negative = cytotoxic” value was -0.199% [at 95 µM].

Consider `CCOC(=O)OC1=C(c2cc(C)ccc2C)C(=O)NC12CCC(OC)CC2` (centres undefined), for which the “viability change, negative = cytotoxic” value is -2.18%.

As for `FC(F)(F)c1cccc(C2=CCN(CCc3ccc4ccccc4c3)CC2)c1`, the “viability change, negative = cytotoxic” value is -8.01%.

With `O=C1NCN(c2ccccc2)C12CCN(CC1COc3ccccc3O1)CC2` (centres undefined), the “viability change, negative = cytotoxic” value was -5.14%.

As to `COc1cccc(C(=O)CCN[C@@H](C)[C@H](O)c2ccccc2)c1`, the “viability change, negative = cytotoxic” value is -1.29%.

In the case of `CCCCN(CCCC)C(=S)[S-].CCCCN(CCCC)C(=S)[S-].[Zn+2]`, the Potency entry is “inactive”.

In the case of `C[C@]12CC[C@H]3[C@@H](CCC4=CC(=O)CC[C@@]43C)[C@@H]1CC[C@@H]2O`, the “viability change, negative = cytotoxic” value is 0.783%.
